This passage reports Inhibition results from ChEMBL document CHEMBL1157539, “Thousands of chemical starting points for antimalarial lead identification” (Nature, 2010).

What all share (type): functional
Experiment [1] concerns Plasmodium falciparum. Kind of experiment: GSK_TCMDC: Inhibition of Plasmodium falciparum 3D7 in whole red blood cells, using parasite LDH activity as an index of growth. Test compounds present at 2uM.
Experiment [2] relates to Plasmodium falciparum. Kind of experiment: GSK_TCMDC: Inhibition of Plasmodium falciparum Dd2 in whole red blood cells, using parasite LDH activity as an index of growth. Test compounds present at 2uM.
Another experiment concerns HepG2. Kind of experiment: GSK_TCMDC: Percent inhibition of human HepG2 cell line. Test compounds present at 10uM.

As to `CN(C(=O)/C=C/c1c(Cl)cccc1Cl)C1CCN(CCCCCNC(=O)/C=C/c2ccc(Cl)c(Cl)c2)CC1`, the results for the Inhibition in the experiment on Plasmodium falciparum [1], in the experiment with Plasmodium falciparum [2] and in the experiment on HepG2 were 92%, 62% and 78%, respectively.
In the case of `c1cncc(CN2CCN(Cc3ccc(-c4ccc(-c5nc6ccccc6[nH]5)s4)cc3)CC2)c1`, the Inhibition worked out at 97% with Plasmodium falciparum [1], 34% with Plasmodium falciparum [2] and 32% in the experiment on HepG2.
For `Cc1ccc(Oc2ccccc2NC(=O)CCc2nc3ccccc3c(=O)[nH]2)cc1` the same measures were 100%, 99% and 3%.
For the compound `COc1ccc(C(=O)NC(Nc2ccc([N+](=O)[O-])cc2)C(Cl)(Cl)Cl)cc1` (stereo not given), the Inhibition in the experiment with Plasmodium falciparum [1] came out at 95%; in the experiment on Plasmodium falciparum [2], 83%; with HepG2, 15%.
`CC(=O)Nc1cccc(-c2cn(-c3ccc(OCc4cccc(F)c4)c(Cl)c3)c3ncncc23)c1`: the Inhibition is listed as 100% in the experiment with Plasmodium falciparum [1], 66% in the experiment on Plasmodium falciparum [2] and 7% in the experiment on HepG2.
Regarding `CCOc1cc(C(=O)NCc2cccc(C(F)(F)F)c2)ccc1-c1nc2cc(Cl)ccc2[nH]1`, the Inhibition with Plasmodium falciparum [1] stood at 88%; in the experiment with Plasmodium falciparum [2] it was 31%; in the experiment on HepG2, 7%.
`COC(=O)c1cc(OC)c(OC)cc1NC(=O)NC12CC3CC(CC(C3)C1)C2`: the Inhibition is 94% with Plasmodium falciparum [1], 3% in the experiment with Plasmodium falciparum [2] and 6% with HepG2.
Turning to `O=C(Nc1ccc(SC(F)(F)F)cc1)Nc1ccc(Cl)c(Cl)c1`, the Inhibition was 98% in the experiment with Plasmodium falciparum [1], 99% with Plasmodium falciparum [2] and 15% with HepG2.
For `CCOc1ccc(-c2n[nH]c(C(F)(F)F)c2-c2ccccc2OC)c(O)c1`, in that order: 86%, 12% and 22%.
For `COc1ccc(CCNc2nc(NCc3ccccc3)c3cc(OC)c(OC)cc3n2)cc1OC`, in that order: 100%, 91% and 46%.
For `COc1cc2nc(N3CCC(NC(=O)c4cccc(N(C)C)c4)CC3)nc(N)c2cc1OC.O=C(O)/C=C\C(=O)O` the same measures were 98%, 0% and 6%.
Consider `CN1CCCN(c2ccnc3cc4c(cc23)N(C(=O)c2ccc(C(F)(F)F)cc2)CC4)CC1.Cl`, for which the Inhibition is 100% with Plasmodium falciparum [1], 63% in the experiment with Plasmodium falciparum [2] and 10% in the experiment with HepG2.
With `COc1ccc2nccc(N3CCC(CCNCc4cc5c(cn4)OCCO5)CC3)c2c1.Cl`, the Inhibition was 100% in the experiment on Plasmodium falciparum [1], 99% with Plasmodium falciparum [2] and 26% in the experiment with HepG2.
For `CC(O)C1CCCCN1C(=O)c1cccc(-c2ccc(-c3nc4ccccc4[nH]3)s2)c1` (stereo not given) the same measures were 100%, 23% and 24%.
For `CCOC(=O)CCCOc1cc(Cc2cnc(N)nc2N)cc(OC)c1OC` the same measures were 97%, 3% and 12%.
Turning to `CC(C)C[C@H](NC(=O)c1ccc(OCCN2CCOCC2)cc1)C(=O)N[C@H](/C=N/N1CCN(C)C1=O)CCc1ccccc1`, the figures for the Inhibition with Plasmodium falciparum [1], in the experiment on Plasmodium falciparum [2] and with HepG2 were 90%, 65% and 3%, respectively.
In the case of `O=C(O)C(F)(F)F.c1ccc2c(c1)CN(CC1CC1)CC1(CCN(Cc3c[nH]c4cnccc34)CC1)O2`, the Inhibition in the experiment with Plasmodium falciparum [1] was found to be 100%; in the experiment with Plasmodium falciparum [2] it was 14%; with HepG2, 30%.
For `Cc1n[nH]c2cc(Nc3ccnc(Nc4ccc(CN5CCOCC5)cc4)n3)ccc12`, in that order: 97%, 5% and 22%.
For `CN1CCC(c2ccc(NC(=O)c3ccc(-c4cccc(C(F)(F)F)c4)o3)cc2)CC1`, in that order: 86%, 23% and 23%.
For `O=C(/C=C/c1cccc2c1OCO2)Nc1ccnc2ccncc12`, in that order: 90%, 35% and 17%.
